Assay results: PubChem BioAssay
“And” between values parts separate entries of the source, which are not always exact repeats. Equal values may be shown once. The source made the active and inactive calls.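 Rule for the calls: active = inhibition above 20% together with a positive visual image hit; inconclusive = visual image hit but inhibition not above 20%; inactive = no visual image hit.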

assay: inhibitors of TNFa-induced NFkB p65 translocation, primary screen, imaging, HUVEC, MLSMR starter and 10KST1 sets (AID 438); details: HUVEC TNFa-induced p65 nuclear translocation; cell count: measured here: nuclei count (cytotoxicity indicator), at 2.08 µM; inhibition: at 2 µM, stronger effect = higher value, 0% TNFa-plus-vehicle, 100% no-TNFa wells;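 note: compound added about 3h40 before a 20 min TNFalpha stimulation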;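 for inhibition: signal is the nuclear over cytoplasmic p65 intensity ratio per well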

| SMILES | inhibition | cell count |
| --- | --- | --- |
| N#CC1=C(N)N(c2ccccc2)C(c2ccccc2)C1(C#N)C#N (stereo not given) | -9.5% (inactive) | 635 |
| CC(C)NCC(O)COc1cccc2[nH]ccc12 (stereo not given) | -11.5% (inactive) | 631 |
| COCc1cc(=O)[nH]c(Nc2nc3ccccc3o2)n1 | -4.5% (inactive) | 597 |
| O=C(O)c1cc(=O)cc(C(=O)O)[nH]1 | 1.8% (inactive) | 482 |
| Cc1cc(C)n(S(=O)(=O)Cc2ccccc2)n1 | 0.8% (inactive) | 495 |
| Cn1c(Cl)cnc1C1CC(=O)c2cc(Cl)ccc2O1 (stereo not given) | -11.8% (inactive) | 637 |
| CCOC(=O)CC(C#N)c1cn(C)c2ccccc12 (stereo not given) | -0.6% (inactive) | 657 |
| CCCC(=O)Nc1ccc(OCC(O)CNC(C)C)c(C(C)=O)c1 (stereo not given) | -4.7% (inactive) | 693 |
| CC1(C)SC2[C@H](NC(=O)C(NC(=O)N3CCNC3=O)c3ccccc3)C(=O)N2C1C(=O)O (stereo not given in full) | -9.5% (inactive) | 705 |
| CCOC(=O)C1=C(CSc2nc(C)cc(C)c2C#N)OC(N)=C(C#N)C1c1cccs1 (stereo not given) | 7.3% (inactive) | 502 |
| Cc1ccc(N(CC2=NCCN2)c2cccc(O)c2)cc1 | -6.5% (inactive) and 2.1% (inactive) | 561 and 534 |
| Cc1cc(NS(=O)(=O)c2ccc(N)cc2)no1 | 2.1% (inactive) | 614 |
| O=c1cc(NCc2ccccc2)nc2n1CCCS2 | -1.5% (inactive) | 572 |
| COc1ccc2c(C)nc(Nc3nc(C)cc(C)n3)nc2c1 | -5.8% (inactive) | 644 |
| Fc1cc(F)c(F)c(SCCc2ccncc2)c1F | -0.9% (inactive) | 541 |
| CN1CCN(C2=Nc3ccccc3Oc3ccc(Cl)cc32)CC1 | -3.1% (inactive) | 536 |
| Cc1cnc(NC(=O)C2=C(O)c3ccccc3S(=O)(=O)N2C)s1 | 4.7% (inactive) | 640 |
| COc1cccc2c1C(=O)c1c(O)c3c(c(O)c1C2=O)C[C@@](O)(C(=O)CO)C[C@@H]3O[C@H]1C[C@H](N)[C@H](O)[C@H](C)O1 | -15.3% (inactive) | 564 |
| O=S(=O)(c1cccc2cnccc12)N1CCCNCC1 | 4.2% (inactive) | 401 |
| CC(C)Cc1ccc(C(C)C(=O)O)cc1 (stereo not given) | -0.8% (inactive) | 604 |

| SMILES | inhibition | cell count |
| --- | --- | --- |
| C[C@H](CS)C(=O)N1CCC[C@H]1C(=O)O | 1.6% (inactive) | 555 |
| COC(=O)C1=C(C)NC(C)=C(C(=O)OC)C1c1ccccc1[N+](=O)[O-] | -5.5% (inactive) | 548 |
| O=C(c1ccc2c(c1)OCCO2)N1CCCCC1 | -15% (inactive) | 580 |
| Nc1ccc(S(=O)(=O)Nc2ncccn2)cc1 | -1.5% (inactive) | 603 |
| COc1ccccc1C1C(C#N)=C(N)Oc2cc(C)n(Cc3ccccn3)c(=O)c21 (stereo not given) | -2.4% (inactive) | 679 |
| CC(=O)O[C@H]1C(=O)[C@]2(C)[C@H]([C@H](OC(=O)c3ccccc3)[C@]3(O)C[C@H](OC(=O)[C@H](O)[C@@H](NC(=O)c4ccccc4)c4ccccc4)C(C)=C1C3(C)C)[C@]1(OC(C)=O)CO[C@@H]1C[C@@H]2O | -11.8% (inactive) | 508 |
| CCC(=O)O[C@@H]1CC(=O)O[C@H](C)CC=CC=C[C@@H](O)[C@H](C)C[C@H](CC=O)[C@H](O[C@H]2O[C@H](C)[C@@H](O[C@H]3C[C@@](C)(O)[C@@H](OC(=O)CC)[C@H](C)O3)[C@H](N(C)C)[C@H]2O)[C@H]1OC | -0.7% (inactive) | 725 |
| CCCn1c(=O)[nH]c(=O)c2[nH]cnc21 | -1.8% (inactive) | 615 |
| CC[N+](C)(C)Cc1ccccc1Br | -4.5% (inactive) | 649 |
| COC(=O)c1cc(=O)n2c(-c3ccc(OC)cc3)csc2n1 | -6.9% (inactive) | 468 |
| COc1ccccc1OCC(O)COC(N)=O (stereo not given) | 2.6% (inactive) | 634 |
| COc1cc2nc(N3CCN(C(=O)c4ccco4)CC3)nc(N)c2cc1OC | 3% (inactive) | 679 |
| Cc1nnc(SCC2=C(C(=O)O)N3C(=O)[C@@H](NC(=O)Cn4cnnn4)[C@H]3SC2)s1 | -2.9% (inactive) | 628 |
| Clc1ccc2c(c1)C(N1CCNCC1)=Nc1ccccc1O2 | -0.2% (inactive) | 676 |
| CC1(C)S[C@@H]2[C@H](NC(=O)[C@H](C(=O)O)c3ccsc3)C(=O)N2[C@H]1C(=O)O | -8.9% (inactive) | 519 |
| O=C(O)c1cc(=O)c2c(OCC(O)COc3cccc4oc(C(=O)O)cc(=O)c34)cccc2o1 | -2.9% (inactive) | 472 |
| CC[C@H]1OC(=O)C[C@@H](O)[C@H](C)[C@@H](O[C@@H]2O[C@H](C)C[C@H](N(C)C)[C@H]2O)[C@@H](CC=O)C[C@@H](C)C(=O)C=C[C@]2(C)O[C@H]2[C@@H]1C | -3.7% (inactive) | 610 |
| O=C(O)CCNC(=O)c1ccccc1 | -4.9% (inactive) | 571 |
| CC[C@H](C)C(=O)O[C@H]1C[C@@H](C)C=C2C=C[C@H](C)[C@H](CC[C@@H]3C[C@@H](O)CC(=O)O3)[C@H]21 | -11.9% (inactive) | 724 |
| Cc1ccc(C2C3CN(C(C)C)CC=C3C(C#N)=C(N)C2(C#N)C#N)cc1 (stereo not given) | 0.1% (inactive) | 620 |
